The source made the active and inactive calls. The rule behind the calls is not given here.
Test: inhibition of PAO1 biofilm formation – strain PAO1, LB-PBS medium, absorbance 600 nm, primary screen (AID 1176); note: test concentration not given here
Details: P. aeruginosa PAO1 growth/biofilm, A600, 12 h; higher = more signal

z-score, inactive:
COC(=O)[C@H](C)NC(=O)CCC1CC(OC(=O)NCc2cccc3ccccc23)CC2(CCCC(COC(=O)NCCc3ccccc3OC)O2)O1 (stereo partly drawn) 0.639, CO[C@@H](C(C)C)[C@@H](C)C1OC(=O)CC1O (stereo partly drawn) -0.139, COc1ccc(COC(=O)NN=C2C[C@@H](O)[C@@H](O)[C@@H]3[C@@H]4C(=O)N(C[C@@H]5CCCO5)C(=O)[C@@H]4CC[C@H]23)cc1 -0.0485, COC(=O)[C@H](C)NC(=O)CCC1CC(OC(=O)NCCc2ccc(F)cc2)CC2(CCCC(COC(=O)NCCc3ccccc3OC)O2)O1 (stereo partly drawn) 0.119, CON=C(C)CCN1CCCCc2nc(C)c(C)cc21 0.323, CC(C)C(=O)N[C@H]1CCCN1C(=O)C=Cc1ccccc1 0.897, C#CCCCON=C1C[C@@H](O)[C@@H](O)[C@@H]2[C@@H]3C(=O)N(C[C@@H]4CCCO4)C(=O)[C@@H]3CC[C@@H]12 0.14, COc1ccc(COC(=O)NN=C2C[C@@H](O)[C@@H](O)[C@@H]3[C@@H]4C(=O)N(C5CCCCC5)C(=O)[C@@H]4CC[C@@H]23)cc1 -0.118, CCOC(=O)[C@H](CC(C)C)NC(=O)CCC1CC(OC(=O)NCc2ccc3c(c2)OCO3)CC2(CCCC(COC(=O)NCCc3ccc(Cl)cc3)O2)O1 (stereo partly drawn) -0.151, CC(CCC(=O)OC[C@H]1O[C@H](C#Cc2ccccc2)C=C[C@@H]1Oc1ccc(C)cc1)=NO[C@@H](C)c1cc(-c2c(C)cc(C)cc2C)no1 -0.798, COC(=O)[C@H](C)NC(=O)CC=C[C@@H](C)[C@@H]1C=C[C@H](O)[C@@H](CO)O1 0.25, C[C@H]1CC[C@@H](C(=O)O)N[C@@H]1c1cccc(N2CCCC2=O)c1 -0.163, CO[C@@H]1[C@H](O)CO[C@H]1C=Cc1ccccc1 -0.859, COC(=O)[C@H](C)NC(=O)CCC1CC(OC(=O)NCCc2ccc(F)cc2)CC2(CCCC(COC(=O)NCc3ccccc3)O2)O1 (stereo partly drawn) 0.119, CC(C)CON=C1C[C@@H](O)[C@@H](O)[C@@H]2[C@@H]3C(=O)N(c4ccc(F)cc4F)C(=O)[C@@H]3CC[C@@H]12 -0.27, O=C1C=C[C@@H](O)[C@@H]2[C@@H]3C(=O)N(Cc4ccc5c(c4)OCO5)C(=O)[C@@H]3CC[C@@H]12 0.0122, CC[C@@H](c1ccccc1)n1c(=O)n2n(c1=O)[C@H]1[C@H](O)[C@@H]3O[C@@H]3C(=NOCc3ccccc3)[C@H]1CC2 -0.0819, CC(=O)OC[C@H]1O[C@H](CC=NOC[C@@H](O)COCc2ccco2)C=C[C@@H]1OC(C)=O -1.26, C[C@H]1C=CCC(=O)OC[C@H](C)C(=O)N2CCC[C@H]2C(=O)OC1 -0.455, CC(C)CON=C1C[C@@H](O)[C@@H](O)[C@@H]2[C@@H]3C(=O)N(Cc4ccc5c(c4)OCO5)C(=O)[C@@H]3CC[C@@H]12 -0.249, CCOC(=O)CCN1C(=O)[C@H]2[C@H]3[C@H](O)[C@H](O)CC(=NNC(=O)OCC)[C@H]3CC[C@H]2C1=O 0.614, CC(=O)OC[C@H]1O[C@@H](ON=C2[C@H]3CCn4c(=O)n(-c5ccccc5)c(=O)n4[C@H]3[C@H](O)[C@@H]3O[C@H]23)[C@H](OC(C)=O)[C@@H](OC(C)=O)[C@@H]1OC(C)=O -0.443, CCOC(=O)[C@H](CC(C)C)NC(=O)CCC1CC(OC(=O)NCc2ccc3c(c2)OCO3)CC2(CCCC(COC(=O)NCCOC)O2)O1 (stereo partly drawn) -0.516, O=C1C[C@@H](O)[C@@H](O)[C@@H]2[C@@H]3C(=O)N(c4ccc(F)cc4F)C(=O)[C@@H]3CC[C@H]12 0.471, CCOC(=O)CCN1C(=O)[C@H]2[C@@H]3C(=CC[C@H]2C1=O)C(=O)[C@H]1O[C@H]1[C@H]3O 0.0335, O=C1CCCC=C1C(O)C1CCCCC1 (stereo not drawn) -0.458, CCN1C(=O)[C@H]2[C@H]3[C@H](O)[C@H](O)CC(=NOC[C@@H](O)[C@H]4O[C@@H]5OC(C)(C)O[C@@H]5[C@H]4O)[C@@H]3CC[C@H]2C1=O -0.795, COc1ccc(COC(=O)NN=C2C[C@@H](O)[C@@H](O)[C@@H]3[C@@H]4C(=O)N(Cc5ccccc5)C(=O)[C@@H]4CC[C@@H]23)cc1 0.0335

Reference: PubChem BioAssay
